Data on 95 compounds can be found in PubChem BioAssay AID485344 (National Center for Advancing Translational Sciences (NCATS), 2010).

Molecules are shown by their SMILES. Screen size: about 340,000 compounds; about 6,900 (2%) were called active. Many of the other results were omitted from the sample, so actives are more common in it than they were. Values without a mark were called inactive. Cut-off read from the data, not from the text of the source: active = inhibition above about 30%; inactive = below that, where a call was filed.

Chain of D(2) dopamine receptor (Homo sapiens) (P14416 whole entry, looked up): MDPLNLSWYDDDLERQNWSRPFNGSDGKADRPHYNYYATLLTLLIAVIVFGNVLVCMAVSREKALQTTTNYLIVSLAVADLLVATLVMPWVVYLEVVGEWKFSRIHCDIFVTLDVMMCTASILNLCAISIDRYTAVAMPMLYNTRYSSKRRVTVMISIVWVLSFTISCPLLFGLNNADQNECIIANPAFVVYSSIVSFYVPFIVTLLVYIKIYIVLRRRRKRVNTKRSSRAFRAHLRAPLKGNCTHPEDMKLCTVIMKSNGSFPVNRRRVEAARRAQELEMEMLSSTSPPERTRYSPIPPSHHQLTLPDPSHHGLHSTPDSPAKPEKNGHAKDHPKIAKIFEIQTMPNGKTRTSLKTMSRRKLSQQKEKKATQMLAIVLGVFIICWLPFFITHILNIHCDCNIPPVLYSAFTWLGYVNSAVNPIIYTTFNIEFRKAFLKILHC

For this assay, the target named is D(2) dopamine receptor (Homo sapiens) (UniProt P14416). Put plainly: HTS Assay for Allosteric Antagonists of the Human D2 Dopamine Receptor: Primary Screen for Antagonists. Note: 0% is about no effect. The note with it: HEK293 TREx D2 cells, calcium flux, dopamine EC80; at 10 µM; stronger effect = higher value. Put shortly:
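Compounds are added to dye-loaded, induced HEK293 T-REx cells coupled to calcium release via D2; after a 3 min kinetic read an EC80 dopamine stimulus is given and fluorescence is recorded for 3 more min.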
For orientation: Calcium flux is commonly read through the fluorescence of an indicator in the cells.
The inhibition is the drop in the measured response relative to a control, in per cent. As for `Cc1cc(F)ccc1S(=O)(=O)Nc1ccc(C(=O)N(C)Cc2ccco2)cc1`, the inhibition is 2.47%.

With `CC1CCCCC12NC(=O)N(CC(=O)OCC(=O)NCc1ccc(F)cc1)C2=O` (stereo not given), the inhibition is -29.1%.

For `COc1ccccc1/C=C/C=N/NC(=O)CN1CCN(Cc2ccccc2)CC1`, the inhibition was -10.7%.

Take `COc1ccc(CN2CCNC(=O)C2CC(=O)NCc2cn[nH]c2-c2ccccc2)c(F)c1` (stereo not given): the inhibition was -65.2%.

For the compound `C=C(C)CNc1cc(S(=O)(=O)N2CCOCC2)ccc1Oc1ccccc1`, the inhibition is -1.1%.

Take `CC(=O)c1c(C)[nH]c(C(=O)COc2ccc3c(C)cc(=O)oc3c2)c1C`: the inhibition was 1.65%.

`COc1ccc(OC)c(CN2CCN(C(=O)CNC(=O)c3cc(C)cc(C)c3)CC2)c1`: the inhibition is -4.53%.

Regarding `COc1ccc(NC(=S)Nc2ccccc2Cl)cn1`, the inhibition was 40.5% (active).

Take `CCN(c1ccccc1)S(=O)(=O)c1cccc(C(=O)NCc2ccccc2CN2CCOCC2)c1`: the inhibition was -43%.

With `CC(NCC(=O)Nc1ccccc1C(=O)NC1CC1)c1ccccc1Cl` (stereo not given), the inhibition was 26.6%.

On to `CC(C)(C)OC(=O)N[C@H](C(=O)OC(C)(C)C)c1ccc(Br)cc1`, for which the inhibition is -2.43%.

With `CC(OC(=O)/C=C/c1ccccc1)C(=O)NC1CCCCC1C` (stereo not given), the inhibition was -2.14%.

Turning to `Cn1c(CCN2CCCCCC2)nc2cc(NC(=O)Nc3ccccc3)ccc21`, the inhibition is 0.502%.

With `CCC(C(=O)OCCN(CC)CC)c1ccccc1` (stereo not given), the inhibition was 6.37%.

On to `O=C(CN1CCN(c2ccc(O)cc2)CC1)Nc1cc(S(=O)(=O)N2CCOCC2)ccc1Cl`, for which the inhibition is -10.8%.

On to `CCOc1c(OC)cc(C2C(C#N)=C(N)Oc3n[nH]c(-c4ccncc4)c32)cc1OC` (stereo not given), for which the inhibition was -9.43%.

`CCN(C(=O)CSc1ncnc2sccc12)c1c(N)n(Cc2ccccc2)c(=O)[nH]c1=O`: the inhibition was -15.3%.

Regarding `O=C(CC1SC(N2CCCC2)=NC1=O)Nc1ccc(C(=O)NCCc2ccc(F)cc2)cc1` (stereo not given), the inhibition was -4.16%.

For `Cc1cc(C(=O)N/N=C\C(Br)=C\c2ccccc2)c(C)o1`, the inhibition was 1.9%.

Consider `CCN(CC)C(CNC(=O)CSc1nnnn1-c1cccc(F)c1)c1ccco1` (stereo not given), for which the inhibition is -7.6%.

As to `CC(CCc1ccccc1)NCC(O)c1cccc([N+](=O)[O-])c1` (stereo not given), the inhibition was 58.8% (active).

On to `O=C(CCNS(=O)(=O)c1ccccc1C(F)(F)F)Nc1ccncc1`, for which the inhibition is -6.21%.

Take `CCOc1ccccc1-c1nc(CN2CCC(C(=O)N3CCOCC3)CC2)c(C)o1`: the inhibition was -1.66%.

With `Cc1noc(C)c1C(=O)NCC1COc2ccccc2O1` (stereo not given), the inhibition is 42% (active).

For `COc1cccc(CNC(=O)CCC2CCCN(C(=O)c3ccc(F)c(Cl)c3)C2)c1` (stereo not given), the inhibition is 7.84%.

With `O=C(COc1ccc([N+](=O)[O-])cc1)Nc1ccc(N2CCCC2)cc1`, the inhibition is -10.9%.

As to `O=C(CNC(=O)C1COc2ccccc2O1)N/N=C/c1cc(Br)c(O)c(Br)c1` (stereo not given), the inhibition is 7.94%.

Take `O=C(COC(=O)Cn1[nH]c(=O)c2ccccc2c1=O)Nc1ncc(Cl)cc1Cl`: the inhibition is -24.9%.

As for `CCOc1ccc(-c2nc(N)ncc2-c2ccccc2OC)c(O)c1`, the inhibition was 34.9% (active).

With `OCCC1CN(Cc2cccc(O)c2)CCN1CCc1ccccc1` (stereo not given), the inhibition was 54.8% (active).

As to `O=C(Cn1[nH]c(=O)c2ccccc2c1=O)Nc1cccc(-c2nnc3n2CCCCC3)c1`, the inhibition was -20.7%.

`CSc1ncccc1C(=O)Nc1ccc2c(c1)OCO2`: the inhibition is -3.04%.

Turning to `O=C(CSc1ncnc2sccc12)N1CCN(C(=O)c2cccs2)CC1`, the inhibition is 30%.

`O=C(NC1CCN(Cc2ccccc2)CC1)c1ccc(Oc2cc(Cl)cc(Cl)c2)o1`: the inhibition was 26.7%.

On to `CCCCC/C=C/C1=CC(=O)C[C@H](c2ccc(Cl)cc2)C1`, for which the inhibition is 3.21%.

Take `O=C(O)CSc1ccc(S(=O)(=O)N2CCCC2)cn1`: the inhibition was -7.84%.

For `CCCCn1c(N)c(N(CCC(C)C)C(=O)COC(=O)c2cccnc2OCC)c(=O)[nH]c1=O`, the inhibition was -12.2%.

On to `O=[N+]([O-])c1ccc(NCCCN2CCOCC2)c(Cl)c1`, for which the inhibition is -7.9%.

For `NS(=O)(=O)c1ccc(CNC(=O)c2cccc(S(=O)(=O)N3CCc4ccccc43)c2)cc1`, the inhibition was 41% (active).

Consider `COc1c(O)cc2oc(-c3ccc(O)c(O)c3)cc(=O)c2c1O`, for which the inhibition is 36.2% (active).

`CC(C)CCN1CCN(C/C=C/c2ccco2)CC1CCO` (stereo not given): the inhibition is -9.65%.

Turning to `CCn1cc(C(=O)N2CCN(Cc3ccc4c(c3)OCO4)CC2)c2cc(OC)c(OC)cc2c1=O`, the inhibition is 32.8% (active).

With `CCNS(=O)(=O)c1ccc(NC(=O)Nc2cccc(C(F)(F)F)c2)cc1`, the inhibition was 38.4% (active).

With `O=C(NNC(=O)c1cc(-c2ccccc2Cl)nc2ccccc12)c1csc(N2CCOCC2)n1`, the inhibition was 4.74%.

In the case of `C/C(=N/Nc1nc(-c2ccccc2)c(CC(=O)O)s1)c1ccccc1`, the inhibition is -8.33%.

Regarding `CC(C)c1csc(CN2CCC(CO)(Cc3ccccc3)CC2)n1`, the inhibition was 0.256%.

As to `Cc1ccc(-c2cc(C(=O)NC3CCN(Cc4ccccc4)CC3)c3ccccc3n2)cc1`, the inhibition was -27.8%.

As to `Cc1csc2nc(COC(=O)c3cccc(N(C)C)c3)cc(=O)n12`, the inhibition was -21.3%.

Turning to `Cc1ccc(NC(=O)COC(=O)CNC(=O)c2ccc(Cl)cc2Cl)cc1S(=O)(=O)N1CCOCC1`, the inhibition is -10.2%.

On to `CC(OC(=O)CNC(=O)c1ccc(Cl)c([N+](=O)[O-])c1)C(=O)NCc1ccco1` (stereo not given), for which the inhibition is 26.5%.

Consider `COc1ccc(C)cc1NC(=O)CCCN1C(=O)NC(C)(C)C1=O`, for which the inhibition was -9.24%.

As for `O=C(Nc1ccccc1N1CCOCC1)c1ccncc1`, the inhibition was -22.1%.

With `CN(C(=O)CSc1nnc(-c2ccc3c(c2)OCO3)o1)C1CCS(=O)(=O)C1` (stereo not given), the inhibition was 8.68%.

For the compound `Cc1nn(CC(=O)N2CCCCC2)c(=O)c2nn(-c3ccccc3)c(C)c12`, the inhibition was 20.3%.

As for `CCCC[C@H]1COCCS(=O)(=O)N1Cc1cccc(Cl)c1`, the inhibition is 0.354%.

As for `Cn1c(=O)[nH]c(=O)c2c1nc(CN(Cc1ccccc1)Cc1ccccc1)n2CCN1CCOCC1`, the inhibition was 10.3%.

Regarding `CC1CN(C2CCCCC2)c2nc3c(c(=O)n(C)c(=O)n3C)n2C1` (stereo not given), the inhibition is 38.7% (active).

In the case of `CSCc1ccc(C(=O)Nc2cc(C)cc(C)c2)cc1`, the inhibition is 30.3% (active).

For `COc1cc(OC)cc(C(=O)NNC(=O)CCOc2ccccc2OC)c1`, the inhibition was 23.6%.

As for `COC(=O)c1ccc(CSc2ccccc2C)o1`, the inhibition was 34.1% (active).

For the compound `O=C(CN1CCCSc2ccccc21)N1CCN(S(=O)(=O)c2ccccc2)CC1`, the inhibition is 3.3%.

Turning to `COc1ccc(S(=O)(=O)N2CCN(CC(=O)NCC3(N4CCOCC4)CCCCC3)CC2)cc1`, the inhibition is -1.88%.

On to `Cc1cccc(NC(=O)C2CCCN(C(=O)Nc3ccc(F)cc3)C2)c1C` (stereo not given), for which the inhibition was 36% (active).

For the compound `OCC1(CCc2ccccc2)CCN(Cc2ccc3nsnc3c2)CC1`, the inhibition was 36.1% (active).

Consider `O=C(CC(c1ccccc1)c1ccccc1)NCC(O)c1ccc([N+](=O)[O-])cc1` (stereo not given), for which the inhibition was -8.44%.

With `Cc1cc(C)cc(NC(=S)NCc2ccc(F)cc2)c1`, the inhibition was 17.7%.

For `CCOc1ccccc1/C=c1\sc2nc(-c3ccco3)nn2c1=O`, the inhibition is 33.5% (active).

For `COc1cc2ccccc2cc1C(=O)Nc1ccncc1`, the inhibition is 5.03%.

As for `O=C(Nc1ncc([N+](=O)[O-])s1)C1COc2ccccc2O1` (stereo not given), the inhibition is 5.74%.

In the case of `c1ccc2cc(OCCN3CCCC3)ccc2c1`, the inhibition is 6.73%.

Consider `Cc1cccc(C)c1NC(=O)COC(=O)c1c(C)nn(-c2ccccc2)c1C`, for which the inhibition is 1.57%.

For the compound `c1ccc(-c2cc3c(NCC4COc5ccccc5O4)ncnc3s2)cc1` (stereo not given), the inhibition is 31.8% (active).

Take `CN(Cc1ccccc1)c1nc2c(c(=O)[nH]c(=O)n2C)n1CCSc1nc2ccccc2[nH]1`: the inhibition was 29.2%.

For the compound `Cc1cccc(-c2ncc(CN3CCC(CO)(CCCc4ccccc4)CC3)cn2)c1`, the inhibition was 6.88%.

As for `CN1CCN(/N=C/c2ccc(-c3ccc([N+](=O)[O-])cc3)o2)CC1`, the inhibition is 11.1%.

As for `CCC(=O)c1ccc(OCC(=O)N(CC)CC2COc3ccccc3O2)cc1` (stereo not given), the inhibition was -1.9%.

As for `COCCn1cnnc1SCC(=O)Nc1cccc(S(=O)(=O)N2CCCCC2)c1`, the inhibition is 3.75%.

With `Nn1c(SCC(=O)NC(=O)NC2CCCC2)nnc1-c1ccccc1F`, the inhibition was 88.5% (active).

`Cn1c(SCC(=O)Nc2ccc(N3CCOCC3)cc2)nnc1C(F)(F)F`: the inhibition is 6.16%.

As to `CCOc1ccc(C(C)NC(=O)CN2C(=O)NC3(CCCCC3)C2=O)cc1OCC` (stereo not given), the inhibition is -2.35%.

For the compound `COc1ccc2cc(C3=CC(=O)C[C@H](c4ccc5c(c4)OCO5)C3)ccc2c1`, the inhibition was 13.1%.

`Cc1ccc(CN2CCN(Cc3cn(C)nc3-c3ccccc3)CC2CCO)o1` (stereo not given): the inhibition was 9.07%.

In the case of `O=C(C1CCC1)N1CCN(c2ccccc2)CC1`, the inhibition was 1.73%.

Consider `O=[N+]([O-])c1ccccc1/C=C/CN1CCCC(CO)C1` (stereo not given), for which the inhibition was 35.4% (active).

Turning to `Cc1cc(C)nc(NC(=O)c2cccc([N+](=O)[O-])c2)c1`, the inhibition is 14.3%.

Consider `CC(C)(C)C(=O)OCc1nc(-c2ccc(O)c(O)c2)cs1`, for which the inhibition was 93.7% (active).

As to `COc1ccc(C(=O)OCC(=O)c2cc(C)n(CC3CCCO3)c2C)cc1[N+](=O)[O-]` (stereo not given), the inhibition is -5.34%.

For `O=C(O)c1ccccc1N=N/C(=N/Nc1cc(S(=O)(=O)O)ccc1O)c1ccccc1`, the inhibition is 28.3%.

`CCN(CC(=O)N1CCCC1)S(=O)(=O)c1ccc(F)cc1`: the inhibition was 21.3%.

As for `COC(=O)C1CCN(C(=O)NC2CC(=O)N(c3ccc4c(c3)OCCO4)C2)CC1` (stereo not given), the inhibition was 10.2%.

As for `CC(C)(O)C#Cc1ccc(CN2CCC(CO)(CCc3ccccc3)CC2)cc1`, the inhibition is 14.6%.

Regarding `CN1CCN(S(=O)(=O)c2ccc(N3CCN(c4ccccc4O)CC3)c([N+](=O)[O-])c2)CC1`, the inhibition is 6.91%.

On to `Cc1cc(C(=O)Nc2nnc(C3CC3)s2)c(C)s1`, for which the inhibition was 3.85%.

As to `Cc1ccc2nc(SCC(=O)N3CC(C)OC(C)C3)nc(=O)n2c1` (stereo not given), the inhibition was -3.68%.

For the compound `Nc1nc(SCc2ccc([N+](=O)[O-])cc2)c2ncn(C3OC(CO)C(O)C3O)c2n1` (stereo not given), the inhibition is 36.3% (active).
